From PubChem BioAssay come the findings set out here.

Results filed as inconclusive are left out. Active and inactive are the calls of the source. The limit is not given here; nearly all actives have AC50 up to about 26 µM.

A short description of the test: JHH-DIPG-1 glioma cell viability, MIPE5.0 library, CellTiter-Glo luminescence, qHTS (AID 1347067).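 Also: cells exposed to compound for 48 hours before readout.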 Conditions: JHH-DIPG-1 glioma viability, CellTiter-Glo ATP luminescence. (In general: ATP-based viability assays read luminescence as a measure of living cells.)
Take `COc1ccc2nc(S(=O)Cc3ncc(C)c(OC)c3C)[nH]c2c1` (stereo not drawn): the call was inactive.

For `CC(C)[C@H](N)C(=O)OCCOCn1cnc2c(=O)[nH]c(N)nc21`, the outcome was inactive.

Turning to `C[N+]1(C)[C@@H]2CC(OC(=O)[C@H](CO)c3ccccc3)C[C@H]1[C@@H]1O[C@@H]12` (stereo partly drawn), the molecule was classed as inactive.

For the molecule `Cn1c(NCCN(CCO)CCCc2ccc([N+](=O)[O-])cc2)cc(=O)n(C)c1=O`, the molecule was called inactive.

As to `CCN1CCN(C(=O)N[C@@H](C(=O)N[C@@H]2C(=O)N3C(C(=O)O)=C(CSc4nnnn4C)CS[C@H]23)c2ccc(O)cc2)C(=O)C1=O`, the molecule was called inactive.

In the case of `CNNCc1ccc(C(=O)NC(C)C)cc1`, the outcome was inactive.

In the case of `CCOC(=O)[C@H](CCc1ccccc1)N[C@@H](C)C(=O)N1CCC[C@H]1C(=O)O`, the result was inactive.

Consider `COc1ccc(C(=O)CC(=O)c2ccc(C(C)(C)C)cc2)cc1`, for which the call was inactive.

Take `NNc1nncc2ccccc12`: the molecule was called inactive.

With `O=NN(CCCl)C(=O)NCCCl`, the outcome was inactive.

Turning to `Cc1cn[nH]c1`, the molecule was called inactive.

By AC50 is commonly meant the midpoint of the concentration-response curve, whichever way the signal moves. `COc1ccc2cc3[n+](cc2c1OC)CCc1cc2c(cc1-3)OCO2`: the AC50 is 18.6 µM (active).

Consider `O=c1c(O)c(-c2ccc(O)c(O)c2)oc2cc(O)cc(O)c12`, for which the molecule was called inactive.

With `Cc1[nH]c(=O)c(C#N)cc1-c1ccncc1`, the molecule was classed as inactive.

Consider `COc1cc2c(N3CCN(C(=O)Nc4ccc(OC(C)C)cc4)CC3)ncnc2cc1OCCCN1CCCCC1`, for which the result was inactive.

Turning to `Cc1ccsc1C(=CCCN1CCC[C@@H](C(=O)O)C1)c1sccc1C`, the molecule was classed as inactive.

As to `Nc1nc(=S)c2[nH]cnc2[nH]1`, the AC50 was 1.05 µM (active).

Consider `CCCN(CCC)C(=O)C(CCC(=O)O)NC(=O)c1ccccc1` (stereo not drawn), for which the outcome was inactive.
